The source made the active and inactive calls. Rule for the calls: active = hit-call score of the fitted dose curve at least 0.9, where 1 is the maximum; inactive = score below 0.9.

Test [1] concerns the target Transcription factor E2F1 (Homo sapiens) (UniProt Q01094). The experiment in a line: ATG_E2F_CIS: Attagene CIS-FACTORIAL HepG2 Assay for human E2F Transcription Factor 1 (AID 2282935). Particulars: HepG2 Attagene cis-reporter, E2F reporter RNA transcripts; actives raise or lower the signal. An outline of the steps:
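Gain or loss of reporter transcript, fitted against DMSO, reflects E2F1-driven transcription. Transiently transfected HepG2 dosed 24 h before RNA isolation. Quantified by fluorescent RT-PCR products separated by capillary electrophoresis.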

The nature of test [2]: ATG_E_Box_CIS: Attagene CIS-FACTORIAL HepG2 Assay for human Enhancer Box (E-box) (AID 2282936). Particulars: HepG2 E-box cis-reporter transcription, actives raise or lower the signal. A digest of the protocol:
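E-box-driven reporter transcripts measured in transiently transfected HepG2 after 24 h exposure: RNA reverse-transcribed, PCR-amplified, fluorescently labelled, digested and resolved by capillary electrophoresis. Gain or loss relative to DMSO.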

Test [3] in a line: ATG_M_61_CIS: Attagene CIS-FACTORIAL HepG2 Assay for M61 Transcription Factor (Internal Marker) (AID 2282937). Particulars: HepG2 Attagene CIS-FACTORIAL M61 internal marker reporter; actives raise or lower the signal. An outline of the steps:
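Fluorescence from labelled cDNA fragments, separated by capillary electrophoresis, quantifies reporter induction. HepG2 cells bearing transiently transfected cis-promoter MRTUs were incubated with test chemical for 24 h; DMSO defined baseline for gain/loss fitting.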

Test [4] is described as follows: ATG_EGR_CIS: Attagene CIS-FACTORIAL HepG2 Assay for human Early Growth Response 1 (EGR1) (AID 2282938). Particulars: HepG2 Attagene CIS-FACTORIAL EGR reporter mRNA; actives raise or lower the signal. An outline of the steps:
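Cell-based multiplex transcription assay: HepG2 carrying transfected cis-element reporter units, 24 h chemical treatment. Fluorescence from capillary electrophoresis of RT-PCR products gives mRNA levels; fitting is bidirectional relative to DMSO.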

A short description of test [5]: ATG_M_19_CIS: Attagene CIS-FACTORIAL HepG2 Assay for M19 Transcription Factor (Internal Marker) (AID 2282939). Particulars: HepG2 Attagene CIS-FACTORIAL M19 internal marker reporter; actives raise or lower the signal. A digest of the protocol: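 HepG2 cells transiently transfected with cis-regulated multiplexed reporter units, dosed 24 h. Reporter mRNA quantified by RT-PCR and capillary electrophoresis; internal background marker fitted bidirectionally versus DMSO.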

A short description of test [6]: ATG_ERE_CIS: Attagene CIS-FACTORIAL HepG2 Assay for Estrogen Response Element (ERE) (AID 2282940). Particulars: HepG2 ERE cis-reporter, Attagene RNA transcript; actives raise or lower the signal. A digest of the protocol:
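HepG2 cells transiently transfected with multiplexed cis-element reporter units, measuring endogenous transcription factor activity; ERE reporter mRNA quantified after 24 h exposure by RT-PCR, fluorescent labelling, HpaI digestion and capillary electrophoresis. Bidirectional change versus DMSO.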

Test [7] in a line: ATG_Ets_CIS: Attagene CIS-FACTORIAL HepG2 Assay for human Erythroblast Transformation Specific (ETS) (AID 2282941). Conditions: HepG2 ETS cis-reporter transcription, actives raise or lower the signal. A digest of the protocol:
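Bidirectional fit versus DMSO of reporter mRNA signal, detected by RT-PCR and capillary electrophoresis in HepG2 cells transiently transfected with cis-element reporters and dosed 24 h.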

In test [8] the target is Hepatocyte nuclear factor 3-beta (Homo sapiens) (UniProt Q9Y261). The experiment in a line: ATG_FoxA2_CIS: Attagene CIS-FACTORIAL HepG2 Assay for human Forkhead box A2 (FOXA2) (AID 2282942). Particulars: HepG2 cis-reporter transcription factor activity, 24 h; actives raise or lower the signal. A digest of the protocol: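 In transiently transfected human HepG2 cells, promoter-driven reporter mRNA levels after 24 h chemical exposure are determined via RT-PCR with capillary electrophoresis. DMSO serves as baseline for bidirectional fitting.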
Chain of Hepatocyte nuclear factor 3-beta (Homo sapiens) (Q9Y261 whole entry, looked up): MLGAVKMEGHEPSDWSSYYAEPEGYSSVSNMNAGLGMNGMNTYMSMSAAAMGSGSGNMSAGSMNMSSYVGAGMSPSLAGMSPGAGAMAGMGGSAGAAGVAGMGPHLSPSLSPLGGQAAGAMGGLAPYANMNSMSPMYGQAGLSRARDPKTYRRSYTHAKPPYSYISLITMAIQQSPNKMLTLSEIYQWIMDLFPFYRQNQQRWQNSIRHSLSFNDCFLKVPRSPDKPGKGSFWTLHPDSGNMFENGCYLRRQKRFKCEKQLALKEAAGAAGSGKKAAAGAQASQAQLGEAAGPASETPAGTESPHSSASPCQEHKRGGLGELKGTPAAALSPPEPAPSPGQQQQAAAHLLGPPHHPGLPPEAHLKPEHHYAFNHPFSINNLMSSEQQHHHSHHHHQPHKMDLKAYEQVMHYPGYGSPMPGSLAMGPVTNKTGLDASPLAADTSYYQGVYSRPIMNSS

Test [9] can be described thus: ATG_FoxO_CIS: Attagene CIS-FACTORIAL HepG2 Assay for human Forkhead box O (FoxO) (AID 2282943). Conditions: HepG2 Attagene cis-reporter, FoxO element, mRNA; actives raise or lower the signal. A digest of the protocol:
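Endogenous transcription factor activity read from multiplexed cis-promoter reporter transcripts in transiently transfected HepG2, 24 h after dosing. Reporter RNA measured via RT-PCR plus capillary electrophoresis of FAM-labeled products; gain or loss relative to DMSO.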

Test [10] is described as follows: ATG_GATA_CIS: Attagene CIS-FACTORIAL HepG2 Assay for human GATA Binding Protein (AID 2282944). Conditions: HepG2 GATA cis-element reporter, Attagene multiplex mRNA; actives raise or lower the signal. A digest of the protocol: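 HepG2 cells transiently transfected with multiplexed cis-element reporter units measure endogenous GATA activity; after 24 h compound exposure, reporter mRNA quantified by RT-PCR and capillary electrophoresis. Changes fitted in both directions vs DMSO.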

Test [11] is described as follows: ATG_GLI_CIS: Attagene CIS-FACTORIAL HepG2 Assay for human Zinc Finger Protein GLI1 (AID 2282945). Conditions: HepG2, Attagene cis-factorial reporter mRNA, GLI element; actives raise or lower the signal. An outline of the steps: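 Bidirectional curve fits relative to DMSO, using reporter mRNA levels from RT-PCR plus capillary electrophoresis. Cells were HepG2 transiently carrying cis-regulated reporter constructs, harvested 24 h after dosing.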

A short description of test [12]: ATG_GRE_CIS: Attagene CIS-FACTORIAL HepG2 Assay for human Glucocorticoid Response Elements (GRE) (AID 2282947). Particulars: HepG2 GRE cis-reporter, Attagene multiplex mRNA; actives raise or lower the signal. An outline of the steps: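 Reporter transcripts read by RT-PCR with capillary electrophoresis fluorescence after a 24 h chemical exposure of HepG2 cells transiently transfected with multiple cis-element reporter units. Gain or loss fitted against DMSO.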

Test [13] can be described thus: ATG_ISRE_CIS: Attagene CIS-FACTORIAL HepG2 Assay for human Interferon Regulatory Factor 1 (IRF1) binding to an Interferon-Stimulated Response Element (ISRE) (AID 2282948). Particulars: HepG2 ISRE cis-reporter (Attagene), mRNA transcription readout; actives raise or lower the signal. A digest of the protocol: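 Uses HepG2 liver cells transfected with cis-regulated reporters and measures mRNA 24 h post-dosing through RT-PCR, primer-extension labelling and capillary electrophoresis, with DMSO as negative control.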

A short description of test [14]: ATG_M_06_CIS: Attagene CIS-FACTORIAL HepG2 Assay for M06 Transcription Factor (Internal Marker) (AID 2282950). Conditions: HepG2 Attagene CIS-FACTORIAL M06 internal marker reporter; actives raise or lower the signal. A digest of the protocol: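 Internal background marker within multiplexed cis-reporter HepG2 system. Cells transiently transfected, dosed 24 h; reporter mRNA measured by RT-PCR, HpaI digestion and capillary electrophoresis. Bidirectional fit relative to DMSO.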

In test [15] the target is Hypoxia-inducible factor 1-alpha (Homo sapiens) (UniProt Q16665). Description: ATG_HIF1a_CIS: Attagene CIS-FACTORIAL HepG2 Assay for human Hypoxia Inducible Factor 1 (HIF1A) (AID 2282951). Particulars: HepG2 Attagene cis-factorial HIF1a reporter transcription; actives raise or lower the signal. An outline of the steps: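 In this multiplexed cell assay, HepG2 cells bearing transfected cis reporters are dosed for 24 h and reporter mRNA is read by RT-PCR plus capillary electrophoresis; signal increases and decreases are both scored against DMSO.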
Chain of Hypoxia-inducible factor 1-alpha (Homo sapiens) (Q16665 whole entry, looked up): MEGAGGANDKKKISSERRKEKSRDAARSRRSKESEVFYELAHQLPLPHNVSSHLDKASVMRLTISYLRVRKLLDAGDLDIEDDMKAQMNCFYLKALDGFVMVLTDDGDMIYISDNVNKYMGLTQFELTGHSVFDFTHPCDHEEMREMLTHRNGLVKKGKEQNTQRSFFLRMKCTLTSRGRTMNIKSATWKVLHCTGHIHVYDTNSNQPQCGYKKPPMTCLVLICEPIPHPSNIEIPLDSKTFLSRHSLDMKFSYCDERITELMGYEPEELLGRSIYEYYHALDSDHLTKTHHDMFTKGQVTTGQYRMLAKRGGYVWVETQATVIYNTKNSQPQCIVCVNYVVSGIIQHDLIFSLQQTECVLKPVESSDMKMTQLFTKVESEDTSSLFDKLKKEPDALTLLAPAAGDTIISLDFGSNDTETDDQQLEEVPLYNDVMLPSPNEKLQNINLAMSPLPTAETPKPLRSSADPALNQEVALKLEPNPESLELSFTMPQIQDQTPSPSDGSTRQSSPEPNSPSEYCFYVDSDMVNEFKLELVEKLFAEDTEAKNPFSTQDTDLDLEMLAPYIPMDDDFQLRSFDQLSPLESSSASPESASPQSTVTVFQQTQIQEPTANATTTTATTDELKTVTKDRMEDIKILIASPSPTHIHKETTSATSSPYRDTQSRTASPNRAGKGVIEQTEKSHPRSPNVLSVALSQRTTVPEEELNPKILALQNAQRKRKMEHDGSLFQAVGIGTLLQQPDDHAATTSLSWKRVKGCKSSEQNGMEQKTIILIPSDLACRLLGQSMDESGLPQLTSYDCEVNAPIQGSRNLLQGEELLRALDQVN

Test [16] has as its target Hepatocyte nuclear factor 6 (Homo sapiens) (UniProt Q9UBC0). The experiment in a line: ATG_HNF6_CIS: Attagene CIS-FACTORIAL HepG2 Assay for human Hepatocyte Nuclear Factor 6 (HNF6) (AID 2282952). Conditions: HepG2 Attagene cis-factorial HNF6 reporter transcription; actives raise or lower the signal. An outline of the steps:
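Endogenous factor activity read in transiently transfected HepG2 via promoter-regulated reporter transcripts. RNA harvested 24 h post-dosing, reverse-transcribed, PCR-amplified, FAM-labelled, HpaI-digested and resolved by capillary electrophoresis; fitted in both directions against DMSO.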

Test [17] addresses Heat shock factor protein 1 (Homo sapiens) (UniProt Q00613). The experiment in a line: ATG_HSE_CIS: Attagene CIS-FACTORIAL HepG2 Assay for human Heat Shock Transcription Factor 1 (HSE) (AID 2282953). Particulars: HepG2 HSE cis-reporter, Attagene RNA transcription; actives raise or lower the signal. An outline of the steps: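 HepG2 cells transfected with cis-promoter reporter units sensing endogenous transcription factor activity; reporter mRNA quantified 24 h post-dose by RT-PCR and capillary electrophoresis of 6-FAM-labelled products. Bidirectional fitting against DMSO.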

Test [18] in a line: ATG_MRE_CIS: Attagene CIS-FACTORIAL HepG2 Assay for human Metal Responsive Element (MRE) (AID 2282954). Particulars: HepG2 MRE cis-reporter transcription, Attagene multiplex; actives raise or lower the signal. An outline of the steps: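 Endogenous MRE-dependent transcription read as reporter mRNA in transiently transfected human HepG2 cells at 24 h. RNA reverse-transcribed, PCR-amplified, labelled and resolved by capillary electrophoresis; gain or loss relative to DMSO.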

The nature of test [19]: ATG_M_32_CIS: Attagene CIS-FACTORIAL HepG2 Assay for M32 Transcription Factor (Internal Marker) (AID 2282949).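 Note: background control marker of the multiplexed CIS panel rather than a real target.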 Conditions: HepG2 Attagene cis-factorial M32 reporter, mRNA; actives raise or lower the signal. An outline of the steps:
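HepG2 transfectants (cis-regulated reporter transcription units) dosed 24 h. Reporter mRNA by RT-PCR plus CE, analysed as gain or loss relative to DMSO.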

Test [20] has as its target Bile acid receptor (Homo sapiens) (UniProt Q96RI1). The experiment in a line: ATG_IR1_CIS: Attagene CIS-FACTORIAL HepG2 Assay for human Nuclear Receptor Subfamily 1 Group H Member 4 (NR1H4), IR1 submotif (AID 2282946). Conditions: IR1 reporter transcription, actives raise or lower the signal. A digest of the protocol:
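HepG2 cells transiently transfected with multiplexed cis-element reporter units read endogenous transcription factor activity. After 24 h compound exposure, reporter mRNA was quantified by RT-PCR, fluorescent labelling, HpaI digestion and capillary electrophoresis; bidirectional fitting versus DMSO baseline.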

Chain of Heat shock factor protein 1 (Homo sapiens) (Q00613 whole entry, looked up): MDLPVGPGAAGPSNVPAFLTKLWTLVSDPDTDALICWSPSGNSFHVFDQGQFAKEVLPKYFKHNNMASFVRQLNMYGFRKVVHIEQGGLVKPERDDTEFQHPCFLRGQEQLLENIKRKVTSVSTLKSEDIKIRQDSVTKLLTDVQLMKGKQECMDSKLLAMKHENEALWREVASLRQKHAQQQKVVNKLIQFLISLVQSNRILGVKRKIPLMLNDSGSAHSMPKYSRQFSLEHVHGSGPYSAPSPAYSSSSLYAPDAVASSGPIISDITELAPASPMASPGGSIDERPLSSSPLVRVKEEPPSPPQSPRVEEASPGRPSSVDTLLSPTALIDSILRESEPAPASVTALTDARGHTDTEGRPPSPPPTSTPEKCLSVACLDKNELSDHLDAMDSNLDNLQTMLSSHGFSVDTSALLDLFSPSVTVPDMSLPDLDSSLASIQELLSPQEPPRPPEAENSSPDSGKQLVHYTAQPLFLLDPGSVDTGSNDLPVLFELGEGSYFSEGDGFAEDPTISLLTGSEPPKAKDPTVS
Chain of Transcription factor E2F1 (Homo sapiens) (Q01094 whole entry, looked up): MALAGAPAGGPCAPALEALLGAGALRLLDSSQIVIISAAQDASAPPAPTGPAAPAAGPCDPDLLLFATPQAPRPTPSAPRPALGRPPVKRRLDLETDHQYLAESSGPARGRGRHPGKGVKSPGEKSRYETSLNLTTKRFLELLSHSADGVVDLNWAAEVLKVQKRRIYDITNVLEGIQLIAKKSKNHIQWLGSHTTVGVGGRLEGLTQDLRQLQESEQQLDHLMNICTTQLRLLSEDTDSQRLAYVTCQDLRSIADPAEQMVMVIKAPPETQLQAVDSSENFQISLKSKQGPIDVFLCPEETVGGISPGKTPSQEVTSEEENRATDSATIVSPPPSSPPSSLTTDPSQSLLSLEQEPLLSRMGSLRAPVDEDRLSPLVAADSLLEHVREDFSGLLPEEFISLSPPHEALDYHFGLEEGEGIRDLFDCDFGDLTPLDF
Chain of Hepatocyte nuclear factor 6 (Homo sapiens) (Q9UBC0 whole entry, looked up): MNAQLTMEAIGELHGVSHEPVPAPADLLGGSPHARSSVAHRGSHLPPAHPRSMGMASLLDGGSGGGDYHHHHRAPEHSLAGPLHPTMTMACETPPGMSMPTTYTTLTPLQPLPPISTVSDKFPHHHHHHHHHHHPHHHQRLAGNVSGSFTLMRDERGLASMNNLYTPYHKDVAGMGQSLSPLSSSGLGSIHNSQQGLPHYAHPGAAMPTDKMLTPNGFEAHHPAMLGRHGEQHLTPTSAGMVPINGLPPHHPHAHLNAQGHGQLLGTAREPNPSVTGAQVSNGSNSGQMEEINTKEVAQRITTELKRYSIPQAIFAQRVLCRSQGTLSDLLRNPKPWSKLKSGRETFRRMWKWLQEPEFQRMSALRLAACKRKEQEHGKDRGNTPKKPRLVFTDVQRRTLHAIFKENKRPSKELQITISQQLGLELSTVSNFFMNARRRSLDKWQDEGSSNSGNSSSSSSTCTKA
Chain of Bile acid receptor (Homo sapiens) (Q96RI1 whole entry, looked up): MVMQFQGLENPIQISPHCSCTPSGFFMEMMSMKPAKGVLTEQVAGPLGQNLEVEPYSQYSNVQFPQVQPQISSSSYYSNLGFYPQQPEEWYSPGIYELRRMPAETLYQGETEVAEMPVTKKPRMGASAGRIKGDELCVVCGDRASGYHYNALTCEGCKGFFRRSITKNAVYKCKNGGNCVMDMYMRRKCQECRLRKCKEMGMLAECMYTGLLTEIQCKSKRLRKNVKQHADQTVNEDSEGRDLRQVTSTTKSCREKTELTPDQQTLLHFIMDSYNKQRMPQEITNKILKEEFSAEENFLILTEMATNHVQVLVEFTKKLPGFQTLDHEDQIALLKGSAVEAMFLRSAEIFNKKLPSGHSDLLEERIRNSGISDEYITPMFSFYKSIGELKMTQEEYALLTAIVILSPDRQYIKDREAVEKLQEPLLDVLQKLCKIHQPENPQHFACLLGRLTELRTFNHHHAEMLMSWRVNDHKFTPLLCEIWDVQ

`O=C(O)C(Cl)Cl`: the compound was classed as inactive in [1], in test [2], in [3], in test [4], in test [5] and in test [6]. Moreover, the call in [7], in test [8], in test [9], in [10], in test [11] and in test [12] was inactive. The call in test [13], in test [14], in test [15], in test [16], in test [17] and in test [18] was inactive.

As for `CCC1(c2ccccc2)C(=O)N=C(O)NC1=O` (stereo not drawn), the result in test [1], in test [2], in test [3], in test [4], in test [5] and in test [6] was inactive. Further, the call in test [7], in test [8], in test [9], in [10], in [11] and in test [13] was inactive. Moreover, the result in [19], in [14], in test [15], in [16], in test [17] and in test [18] was inactive.

One may read the AC50 as the concentration at which the activity in the assay is half-maximal. Take `ClC(Cl)(Cl)c1ccccc1`: the outcome in test [1], in [2], in [3], in test [4], in test [5] and in test [7] was inactive. Also, the compound was called inactive in test [8], in test [9], in test [10], in test [11], in test [20] and in test [12]. In addition, the result in test [13], in test [14], in [15], in test [16], in test [17] and in [18] was inactive. Besides, the AC50 in [6] was 45.1 µM (active).

On to `CCOP(=O)(O)C(N)=O`, for which the outcome in [1], in [2], in [3], in test [4], in test [5] and in [6] was inactive. Moreover, the outcome in test [7], in [8], in test [9], in test [10], in test [11] and in test [20] was inactive. Moreover, the compound was called inactive in test [12], in test [13], in [14], in test [15], in test [16] and in [17]. Besides, in [18], the call was inactive.

For the compound `CC(Cc1ccc(OCC(=O)O)cc1)NCC(O)c1csc(C(F)(F)F)n1` (stereo not drawn), the compound was classed as inactive in [1], in test [2], in [3], in [4], in test [5] and in test [6]. The result in [7], in [8], in [9], in test [10], in test [11] and in [12] was inactive. Also, the compound was called inactive in test [13], in test [14], in [15], in test [16], in test [17] and in test [18].

With `O=C(O)C(F)(F)OC(F)(F)C(F)(F)OC(F)(F)F`, the compound was classed as inactive in [1], in test [2], in test [3], in test [4], in test [5] and in test [6]. The result in [7], in [8], in [9], in test [10], in test [11] and in [20] was inactive. Moreover, the compound was classed as inactive in [12], in test [13], in [14], in [15], in test [16] and in test [17]. Besides, the call in [18] was inactive.

`O=[N+]([O-])c1ccccc1`: the outcome in test [1], in test [2], in [3], in test [4], in test [5] and in [7] was inactive. Moreover, the outcome in test [8], in [9], in test [10], in [11], in test [12] and in test [13] was inactive. The result in test [14], in test [15], in [16] and in [18] was inactive. In [6], the AC50 is 52.7 µM (active).

These data come from PubChem BioAssay (EPA / NIEHS).
